In PubChem BioAssay (NCATS):
Values joined by “and” are separate entries in the source; they are usually repeats but may differ in a detail not shown here. Equal entries are not always repeated. Inconclusive results are not listed. A number with no mark means an inactive call. Active and inactive are the calls of the source. Calls follow the shape of the dose curve; as a rule, active = well fitted curve in the direction sought with a large enough effect; inconclusive = small, poorly fitted or top-dose-only effect, or another doubt; inactive = no such curve, though single readings can be large; an effect the other way counts as inactive or inconclusive.

Assays:
[1] = BET inhibitor-based combinations targeting novel dependencies in MECOM-rearranged (r) AML: SET-2 cell line (AID 2202231); settings: SET-2 AML cells viability, CellTiter-Glo luminescence, 48 h; viability: active compounds read low, concentration not given here; also: nearly all actives have a fitted effect of over 35% in size;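 as to viability: plate controls were DMSO treated cells for no effect and wells without cells for full effect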
How it was run: (§1)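 500 cells/well; 11-pt dose curve; 48 h, standard incubator; CellTiter-Glo luminescence after 15 min RT; DMSO/empty-well normalization; AUC plus Z-AUC (mean-centered within each line).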

[2] = BET inhibitor-based combinations targeting novel dependencies in MECOM-rearranged (r) AML: HNT-34 cell line (AID 2202234); also: nearly all actives have a fitted effect of over 35% in size
How it was run: (§2)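 Cells were plated at 500 per well and exposed to each drug across an 11-point dose range for 48 hr at standard incubator conditions. Viability was read by CellTiter-Glo luminescence, and activity was expressed as AUC and per-cell-line Z-transformed AUC.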

[3] = BET inhibitor-based combinations targeting novel dependencies in MECOM-rearranged (r) AML: UCSD-AML1 cell line (AID 2202235); also: nearly all actives have a fitted effect of over 40% in size
How it was run: as §2

[4] = BET inhibitor-based combinations targeting novel dependencies in MECOM-rearranged (r) AML: AML-191 cell line (AID 2202236; also: nearly all actives have a fitted effect of over 35% in size)
How it was run: as §1

[5] = BET inhibitor-based combinations targeting novel dependencies in MECOM-rearranged (r) AML: AML-194 cell line (AID 2202237; also: nearly all actives have a fitted effect of over 40% in size)
How it was run: as §1

[6] = BET inhibitor-based combinations targeting novel dependencies in MECOM-rearranged (r) AML: MV-4-11 cell line (AID 2202233); also: nearly all actives have a fitted effect of over 45% in size
How it was run: as §2

[7] = BET inhibitor-based combinations targeting novel dependencies in MECOM-rearranged (r) AML: OCI-AML3 cell line (AID 2202232); settings: Potency: OCI-AML3 viability; also: nearly all actives have a fitted effect of over 35% in size
How it was run: as §1
Potency is read from the fitted curve at half-maximal effect.

NC(=S)N/N=C/c1ncccc1N
Potency [1]: 16.6 µM (active)
Potency [2]: 16.6 µM (active)
Potency [3]: 5.9 µM (active)
Potency [4]: 23.5 µM (active)
Potency [5]: 20.9 µM (active)

O=C(N[C@@H](c1ccccc1)[C@@H]1CCCCN1)c1cccc(C(F)(F)F)c1Cl
Potency [1]: 1.18 µM (active)
Potency [2]: 18.6 µM (active)

C=CC[C@@H]1/C=C(\C)C[C@H](C)C[C@H](OC)[C@H]2O[C@@](O)(C(=O)C(=O)N3CCCC[C@H]3C(=O)O[C@H](/C(C)=C/[C@@H]3CC[C@@H](O)[C@H](OC)C3)[C@H](C)[C@@H](O)CC1=O)[C@H](C)C[C@@H]2OC
viability [1]: 51.4%
Potency [2]: 23.5 µM (active)
Potency [3]: 26.3 µM (active)
Potency [4]: 18.6 µM (active)
Potency [5]: 20.9 µM (active)

O=C1CC(c2c[nH]c3ccc(F)cc23)C(=O)N1 (stereo not drawn)
viability [1]: 111%
Potency [2]: inactive
Potency [3]: inactive
Potency [4]: inactive
Potency [5]: inactive

C[C@H]1CN(C2COC2)CCN1c1ccc(Nc2cc(-c3ccnc(N4CCn5c(cc6c5CC(C)(C)C6)C4=O)c3CO)cn(C)c2=O)nc1
viability [1]: 121%
Potency [6]: 14.8 µM (active)
Potency [3]: inactive
Potency [4]: inactive
Potency [5]: inactive

C=CC(=O)N[C@H]1CCOC[C@H]1Nc1ncc2cc(-c3c(Cl)c(OC)cc(OC)c3Cl)ccc2n1
viability [1]: 104%
Potency [6]: 18.6 µM (active)
Potency [3]: inactive
Potency [4]: inactive
Potency [5]: inactive

CCOc1ccc(Cc2cc([C@@H]3O[C@H](CO)[C@@H](O)[C@H](O)[C@H]3O)ccc2Cl)cc1
viability [1]: 95%
Potency [2]: inactive

NC1=N[C@@]2(c3cc(NC(=O)c4ccc(F)cn4)ccc3F)COC[C@H]2CS1
viability [1]: 112%
Potency [2]: inactive
Potency [3]: inactive
Potency [4]: inactive
Potency [5]: inactive

O=C(O)CCC=CCC[C@@H]1[C@H](N2CCCCC2)[C@@H](O)C[C@@H]1OCc1ccc(-c2ccccc2)cc1
Potency [1]: 1.18 µM (active)
Potency [6]: inactive
Potency [3]: inactive
Potency [4]: inactive
Potency [5]: inactive

O=C1S/C(=C\c2ccc(OCc3cccc(B(O)O)c3)cc2)C(=O)N1Cc1ccc(F)cc1
viability [1]: 87.6%
Potency [6]: 18.6 µM (active)
Potency [4]: 18.6 µM (active)
Potency [5]: inactive

COc1cc(C)c(/C=C/C(C)=C/C=C/C(C)=C/C(=O)O)c(C)c1C
viability [1]: 101%
Potency [6]: 5.9 µM (active)
Potency [3]: inactive
Potency [4]: 1.86 µM (active)
Potency [5]: inactive

CCOC(=O)c1ccc(C#Cc2ccc3c(c2)C(C)(C)CCS3)nc1
viability [1]: 106%
Potency [6]: 0.662 µM (active)
Potency [3]: inactive
Potency [4]: 8.33 µM (active)
Potency [5]: inactive

C=CCc1cccc(/C=N/NC(=O)CN2CCN(Cc3ccccc3)CC2)c1O
Potency [1]: 20.9 µM (active)
Potency [6]: 16.6 µM (active)
Potency [3]: 23.5 µM (active)
Potency [4]: 8.33 µM (active)
Potency [5]: 14.8 µM (active)

C=CC(=O)N[C@H]1CN(c2nc(Nc3cn(C)nc3OC)c3ncn(C)c3n2)C[C@@H]1F
viability [1]: 87.8%
Potency [2]: inactive

O=C1NC(=O)/C(=C\c2ccc(-c3ccc(F)cc3)o2)S1
Potency [1]: 20.9 µM (active)
Potency [6]: inactive
Potency [4]: inactive
Potency [5]: inactive

CC(=O)O/N=C1/C(c2c(O)[nH]c3cc(Br)ccc23)=Nc2ccccc21
Potency [1]: 14.8 µM (active)
Potency [2]: 2.95 µM (active)
Potency [3]: inactive
Potency [4]: 18.6 µM (active)

COc1ccc(C(=O)N2CCN(C(=O)/C=C/c3ccc(Br)cc3)CC2)cc1
viability [1]: 111%
Potency [6]: 11.8 µM (active)
Potency [4]: inactive
Potency [5]: inactive

Cc1cc(Nc2cc(N)ncn2)c(=O)n2c1C(=O)NC21CCCCC1
viability [1]: 117%
Potency [6]: 8.11 µM (active)
Potency [3]: inactive
Potency [5]: inactive

Cc1nc(NC(=O)N2CCC[C@H]2C(N)=O)sc1-c1csc(C(C)(C)C)n1
viability [1]: 98.3%
Potency [2]: inactive

CCn1c(=O)c2c(nc(/C=C/c3ccc(OC)c(OC)c3)n2C)n(CC)c1=O
viability [1]: 107%
Potency [2]: inactive
Potency [3]: inactive
Potency [4]: inactive
Potency [5]: inactive

NS(=O)(=O)c1ccc(Cc2c(-c3cccc(-c4ccccc4)c3)nn(-c3nc(C(=O)O)cs3)c2CC2CC2)cc1
viability [1]: 106%
Potency [2]: inactive
Potency [3]: inactive
Potency [4]: 7.42 µM (active)

COc1ccc(-c2ccc3c(N4CCOC[C@@H]4C)nc(N4CCOC[C@@H]4C)nc3n2)cc1CO
Potency [7]: 0.148 µM (active)
Potency [6]: 0.132 µM (active)

CCc1cc(/C(C)=N/OCc2ccc(C3CCCCC3)c(C(F)(F)F)c2)ccc1CN1CC(C(=O)O)C1
Potency [1]: 16.6 µM (active)
Potency [2]: inactive
Potency [3]: inactive
Potency [5]: inactive

CN(CCOc1ccc(-c2ccc3c(c2)OCO3)cc1C(C)(C)C)CC(=O)O
viability [1]: 105%
Potency [2]: inactive
Potency [3]: inactive
Potency [5]: inactive

O=S(=O)(c1cccc2cnccc12)N1CCCNCC1
viability [1]: 101%
Potency [2]: inactive
Potency [4]: inactive
Potency [5]: inactive

CC/C(=C(/CC)c1ccc(O)cc1)c1ccc(O)cc1
Potency [1]: 20.9 µM (active)
Potency [3]: inactive

O=c1cc(-c2cccc3c2Sc2ccccc2S3)oc(N2CCOCC2)c1
Potency [7]: 13.2 µM (active)
Potency [6]: 18.6 µM (active)

CN(C)CCN(C)C(=O)c1ccc(NC(=O)Nc2ccc(-c3nc(N4CCOCC4)c4ccn(CC(F)(F)F)c4n3)cc2)cc1
Potency [7]: 0.934 µM (active)

CCc1ccc2nc(Nc3cc(Cc4ccccc4)nc(NC4CCC(O)CC4)n3)sc2c1 (stereo not drawn)
Potency [7]: 18.6 µM (active)
Potency [6]: 18.6 µM (active)

COc1ccc2nc(S(=O)Cc3ncc(C)c(OC)c3C)[nH]c2c1 (stereo not drawn)
viability [1]: 95.9%
Potency [3]: inactive
Potency [5]: inactive

CC(C)c1cnn2c(NCc3ccccc3)cc(NCCCCCCN)nc12
Potency [7]: 23.5 µM (active)
Potency [6]: 18.6 µM (active)

CC[C@H]1OC(=O)[C@H](C)[C@@H](O[C@H]2C[C@@](C)(OC)[C@@H](O)[C@H](C)O2)[C@H](C)[C@@H](O[C@@H]2O[C@H](C)C[C@H](N(C)C)[C@H]2O)[C@](C)(O)C[C@@H](C)CN(C)[C@H](C)[C@@H](O)[C@]1(C)O
Potency [1]: 0.468 µM (active)
Potency [3]: inactive
Potency [5]: inactive

Cc1cc(C)c(CNC(=O)c2cc(-c3ccc(N4CCN(C)CC4)nc3)cc3c2c(C)cn3C(C)C)c(=O)[nH]1
Potency [7]: 18.6 µM (active)
Potency [6]: 23.5 µM (active) and 20.9 µM (active)

Cc1cc(Nc2ncnc3ccc(NC4=NC(C)(C)CO4)cc23)ccc1Oc1ccn2ncnc2c1
Potency [1]: 20.9 µM (active)
Potency [3]: inactive

C[C@@H]1CC2C3C[C@H](F)C4=CC(=O)C=C[C@]4(C)[C@@]3(F)[C@@H](O)C[C@]2(C)[C@@]1(OC(=O)c1ccco1)C(=O)SCF (stereo partly drawn)
Potency [7]: 20.9 µM (active)

CN1C(=O)[C@@H](NC(=O)c2cc(Cc3ccccc3)on2)COc2ccccc21
viability [1]: 73.2%
Potency [3]: inactive
Potency [4]: inactive

O=C1OC(COc2ccccc2[N+](=O)[O-])CC1Cc1ccccc1 (stereo not drawn)
viability [1]: 112%
Potency [2]: inactive
Potency [4]: inactive
Potency [5]: inactive

O=c1[nH]nc2c3c(cccc13)NC(CN1Cc3ccccc3C1)=N2
Potency [7]: 16.6 µM (active)
Potency [6]: 16.6 µM (active)

CCCCC[C@H](O)C=C[C@H]1[C@H](O)CC(=O)[C@H]1CC=CCCCC(=O)O
Potency [7]: 5.9 µM (active)

CC(=O)C1CCC2C3CCC4=CC(=O)CCC4(C)C3CCC12C (stereo not drawn)
Potency [1]: 18.6 µM (active)
Potency [3]: inactive

CCOC(=O)[C@@]1(CCCCCCOc2ccc(Cl)cc2)CO1
viability [1]: 92%
Potency [3]: inactive
Potency [5]: inactive

OCCOc1ccc(/C(=C(/CCCl)c2ccccc2)c2ccccc2)cc1
Potency [1]: 16.6 µM (active)
Potency [3]: inactive
Potency [5]: inactive

COC(=O)[C@H]1[C@@H](O)[C@@]2(O)c3c(OC)cc(O[C@@H]4O[C@@H]([C@@H](O)CO)CO[C@H]4OC)cc3O[C@@]2(c2ccc(OC)cc2)[C@@H]1c1ccccc1
viability [1]: 77.8%
Potency [4]: inactive

COc1ccc2c(c1)C(c1ccc(F)cc1)=C(CN1CCCC1)CO2
viability [1]: 95.4%
Potency [3]: inactive
Potency [4]: inactive
Potency [5]: inactive

O=C(NO)c1cnc(NC2(c3cccc(F)c3)CCCCC2)nc1
Potency [1]: 9.34 µM (active)
Potency [4]: 10.5 µM (active)

CN[C@@H](C)C(=O)N[C@H](C(=O)N1CCC[C@H]1C(=O)Nc1sc(-c2ncco2)nc1-c1ccccc1)C1CCCCC1
viability [1]: 112%
Potency [3]: 1.18 µM (active)

CS[C@H]1SC[C@@H]2C(=O)N(C)[C@H](C(C)C)C(=O)OC[C@H](NC(=O)c3cnc4ccccc4n3)C(=O)N[C@H](C)C(=O)N(C)[C@H]1C(=O)N(C)[C@H](C(C)C)C(=O)OC[C@H](NC(=O)c1cnc3ccccc3n1)C(=O)N[C@H](C)C(=O)N2C
Potency [1]: 0.0148 µM (active)
Potency [2]: 0.0066 µM (active)
Potency [3]: 0.0053 µM (active)
Potency [4]: 0.0132 µM (active)
Potency [5]: 0.0132 µM (active)

COC[C@@H](c1ccc(C(F)(F)F)cc1)N1CCN(C2(C)CCN(C(=O)c3c(C)ncnc3C)CC2)C[C@@H]1C
viability [1]: 111%
Potency [4]: inactive
Potency [5]: inactive

C[C@H](Nc1nc(N[C@H](C)C(F)(F)F)nc(-c2cccc(Cl)n2)n1)C(F)(F)F
viability [1]: 120%
Potency [4]: inactive
Potency [5]: inactive

Cc1cc(O)c(-c2ccc([C@@H](C)CN)cc2)c2c1[nH]c(=O)c1sccc12
Potency [1]: 0.372 µM (active)
Potency [2]: 0.0417 µM (active)
Potency [4]: 0.0833 µM (active)
